Several values for one entry are separate records, joined by “and”; a condition that tells them apart may be missing. Identical values can stand only once. Activity calls are given as the source filed them.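 How the source made its calls, unless noted: active means thallium flux through the channel raised or lowered by more than 3 SD from vehicle-only wells, actives on both sides; inactive means the rest.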
Legend:
[1] = liver-stage malaria parasite growth inhibition, primary screen, cell-based, HepG2, luciferase luminescence, HepG2 viability (AID 624349; in the data active means parasite load remaining mostly below about 12%, no sharp cut-off; inactive means mostly above about 10%;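 further: 100% = mean of DMSO negative control wells on the same plate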); details: P. berghei liver stage in HepG2, luciferase luminescence, concentration not given here; parasite load remaining: stronger effect = lower value; viability: measured here: HepG2 viability without parasites
[2] = Cy5 fluorescence interference with SSB-bound oligo, artefact control for HCV NS3 helicase inhibitor project, biochemical, NIH Clinical Collection, E. coli SSB (AID 743268; call rule not given here)
[3] = tested on: Hepatitis C virus NS3 helicase; assay: HCV NS3 helicase inhibitors, primary screen, biochemical, fluorescence polarization, NIH Clinical Collection (AID 743270; call rule not given here); details: NS3 helicase binding to Cy5-dT15 DNA, stronger effect = higher value, concentration not given here
[4] = target: Single-stranded DNA-binding protein (Escherichia coli (strain K12)) (UniProt P0AGE0); assay: E. coli SSB displacement from DNA, counter-screen for HCV NS3 helicase inhibitor project, biochemical, fluorescence polarization, NIH Clinical Collection (AID 743271; in the data active means inhibition above about 28%); details: stronger effect = higher value, concentration not given here
[5] = fluorescence interference in NS3h assay format, artefact control for HCV NS3 helicase inhibitor project, biochemical, NIH Clinical Collection (AID 743272; call rule not given here;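 further: HCV NS3 helicase with a Cy5 labelled single stranded DNA probe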); details: fluorescence interference counterscreen, stronger effect = lower value
[6] = sensitizers of A549 cells to miR-34 induction, primary screen, imaging, A549 dox-inducible miR-34, nuclei and caspase counts (AID 1347080;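 active means compounds whose cell count with miR-34 switched on is under 0.7 times the count with it off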); details: A549 miR-34 inducible, Hoechst nuclei count, 48 h
F380Y = assay: modulators of BK channel variants, profiling panel, selectivity assay, cell-based, U2OS BacMam, thallium flux, beta subunits (AID 1259406); details: at 30 µM;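 further: initial slope of Thallos dye fluorescence rise after thallium is added; log ratio against the mean of 0.3% DMSO vehicle wells on the same plate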
F380Y/beta2Delta = assay: as above; details: at 30 µM
R275C = assay: as above; details: at 30 µM
R275C/beta1 = assay: as above; details: at 30 µM
R275C/beta2Delta = assay: as above; details: at 30 µM
R275C/Slo1WT/beta2 = assay: as above; details: at 30 µM
[7] = measured here: relative caspase fold change +Dox/-Dox
[8] = measured here: total cells with miR-34 induction, stronger effect = lower value
[9] = measured here: total cells without miR-34 induction
[10] = stronger effect = lower value, cell number ratio, induced over uninduced

Row | Compound | parasite load remaining [1] | viability [1] | fluorescence ratio [2] | inhibition [3] | inhibition [4] | fluorescence ratio [5] | fold change ([6]; stronger effect = lower value) | fold change [6, 7] | cell count [6, 8] | cell count [6, 9] | log fold change Tl+ flux (F380Y) | log fold change Tl+ flux (F380Y/beta2Delta) | log fold change Tl+ flux (R275C) | log fold change Tl+ flux (R275C/beta1) | log fold change Tl+ flux (R275C/beta2Delta) | log fold change Tl+ flux (R275C/Slo1WT/beta2) | fold change [6, 10]
1 | Cc1nnc2n1-c1ccc(Cl)cc1C(c1ccccc1)=NC2 | 139% (inactive) | 72.1% | 1.03 (inactive) | -4.36% (inactive) | -1.64% (inactive) | 0.99 (inactive) | 1.01 (inactive) | 1.21 | 9000 | 8940 | -0.0314 (inactive) | -0.00534 (inactive) | 0.0519 (inactive) | 0.00402 (inactive) | 0.0255 (inactive) | -0.00622 (inactive) | –
2 | O=C1Nc2ccc(Cl)cc2C(c2ccccc2Cl)=NC1O (stereo not drawn) | 64.7% (inactive) | 68.3% | 0.98 (inactive) | -3.71% (inactive) | -0.39% (inactive) | 0.96 (inactive) | 0.901 (inactive) | 1.36 | 9700 | 10800 | – | – | – | – | – | – | –
3 | Clc1ccc(CON=C(Cn2ccnc2)c2ccc(Cl)cc2Cl)c(Cl)c1 | 2.5% (inactive) | 54.6% | 0.95 (inactive) | 13.1% (inactive) | 7.6% (inactive) | 1 (inactive) | 1.28 (inactive) | 0.637 | 3280 | 2560 | -0.0332 (inactive) | -0.00783 (inactive) | -0.0645 (inactive) | 0.329 (active) | -0.0303 (inactive) | 0.0197 (inactive) | –
4 | O[C@@H]1CCCC[C@H]1N1CCC(c2ccccc2)CC1 | 78.7% (inactive) and 101% (inactive) | 93.8% and 73% | 0.98 (inactive) | 1.19% (inactive) | 0.67% (inactive) | 0.91 (inactive) | 0.933 (inactive) and 0.866 (inactive) | 1.17 and 0.745 | 8520 and 8230 | 9130 and 9500 | – | – | – | – | – | – | –
5 | NC(=NCc1ccc(Cl)cc1)SCCCc1cnc[nH]1 | 42% (inactive) | 63.6% | 0.97 (inactive) | -2.84% (inactive) | 0.39% (inactive) | 0.97 (inactive) | 0.914 (inactive) | 0.654 and 0.836 | 8670 and 7970 | 9480 and 8280 | – | – | – | – | – | – | 0.963 (inactive)
6 | CCCCCCCCCOc1ccc2[nH]cc(CCN)c2c1 | 0.13% (inactive) | 3.42% | 0.97 (inactive) | -8.08% (inactive) | 67.3% (active) | 0.61 (active) | 0.664 (active) | 1.96 | 4000 | 6020 | – | – | – | – | – | – | –
7 | CN1C(=O)CN=C(c2ccccc2)c2cc(Cl)ccc21 | 122% (inactive) | 81.8% | 1.03 (inactive) | -1.98% (inactive) | 0.67% (inactive) | 1.02 (inactive) | 0.967 (inactive) | 1.74 | 9270 | 9590 | 0.00227 (inactive) | 0.0204 (inactive) | -0.0487 (inactive) | -0.07 (inactive) | -0.0058 (inactive) | 0.0176 (inactive) | –
8 | CC[C@@H]1/C=C/C=C/C[C@H](C)[C@@H](O)[C@](C)(O)C(=O)[C@H](C)[C@@H](O)[C@H](C)C(=O)[C@H](C)[C@@H](O)[C@H](C)/C=C/C(=O)O[C@H]2[C@@H](C)[C@@H](CC1)O[C@@]1(CC[C@@H](C)[C@@H](C[C@H](C)O)O1)[C@@H]2C | – | – | – | – | – | – | 0.872 (inactive) | 0.921 | 989 | 1130 | – | – | – | – | – | – | –
9 | COc1ccc2c(c1)C13CCCC[C@@H]1C(C2)N(C)CC3 (stereo partly drawn) | 74.7% (inactive) | 74% | 0.98 (inactive) | 0.4% (inactive) | 2.21% (inactive) | 0.92 (inactive) | – | – | – | – | – | – | – | – | – | – | –
10 | COC(=O)N1CCN(C(=O)Cc2ccc(Cl)c(Cl)c2)C(CN2CCCC2)C1 (stereo not drawn) | 76.7% (inactive) | 75.4% | 1.05 (inactive) | 4.36% (inactive) | 2.21% (inactive) | 1.03 (inactive) | 0.961 (inactive) | 1.01 and 1.9 | 10100 and 8750 | 10500 and 9910 | 0.0797 (inactive) | 0.0718 (inactive) | -0.00833 (inactive) | 0.0475 (inactive) | 0.0511 (inactive) | 0.0529 (inactive) | 0.883 (inactive)
11 | CC(C)[C@]12O[C@H]1[C@@H]1O[C@]13[C@]1(O[C@H]1C[C@H]1C4=C(CC[C@@]13C)C(=O)OC4)[C@@H]2O | 122% (inactive) | 67.7% | 1.04 (inactive) | -2.77% (inactive) | -6.26% (inactive) | 1.03 (inactive) | 1.04 (inactive) | 1.51 | 1360 | 1300 | -0.0264 (inactive) | -0.0407 (inactive) | -0.0177 (inactive) | 0.0288 (inactive) | 0.0395 (inactive) | 0.00131 (inactive) | –
12 | C[C@]12CCC(=O)C=C1CC[C@@H]1[C@@H]2CC[C@@]2(C)[C@H]1CC[C@]2(C)O | 82.1% (inactive) | 78% | 1.03 (inactive) | 0.4% (inactive) | -2.41% (inactive) | 0.97 (inactive) | – | – | – | – | -0.0714 (inactive) | -0.0632 (inactive) | -0.0155 (inactive) | 0.014 (inactive) | 0.0131 (inactive) | -0.0244 (inactive) | –
13 | CCN(C(C)=O)c1cccc(-c2ccnc3c(C#N)cnn23)c1 | 67.8% (inactive) | 71% | 0.96 (inactive) | -1.97% (inactive) | -3.54% (inactive) | 0.98 (inactive) | 0.85 (inactive) | 1.13 | 8990 | 10600 | – | – | – | – | – | – | –
14 | CN=C1CN(O)C(c2ccccc2)=c2cc(Cl)ccc2=N1 | 61% (inactive) | 68.2% | 0.93 (inactive) | -3.71% (inactive) | 1.97% (inactive) | 0.94 (inactive) | 0.896 (inactive) | 1.36 | 9820 | 11000 | 0.0582 (inactive) | 0.0735 (inactive) | -0.0835 (inactive) | 0.11 (active) | 0.0426 (inactive) | -0.0229 (inactive) | –
15 | CC12CCC(=O)C=C1CCC1C2CCC2(C)C(O)CCC12 (stereo not drawn) | 38.7% (inactive) | 100% | 0.97 (inactive) | -3.18% (inactive) | -3.53% (inactive) | 1.01 (inactive) | 0.96 (inactive) | 2.43 | 9970 | 10400 | 0.0199 (inactive) | 0.032 (inactive) | 0.011 (inactive) | 0.00563 (inactive) | 0.059 (inactive) | -0.0485 (inactive) | –
16 | COc1ccc2[nH]cc(C3=CCNCC3)c2c1 | 75.7% (inactive) | 72.8% | 0.58 (active) | -1.09% (inactive) | 5.91% (inactive) | 0.79 (active) | 0.984 (inactive) | 1.1 and 0.779 | 6960 and 7660 | 7080 and 8260 | 0.0506 (inactive) | 0.0281 (inactive) | -0.00261 (inactive) | 0.0891 (active) | 0.0216 (inactive) | 0.242 (active) | 0.928 (inactive)
17 | CN1CC[C@@H](c2ccc(F)cc2)[C@H](COc2ccc3c(c2)OCO3)C1 | 84.5% (inactive) | 65.3% | 1.01 (inactive) | 2.77% (inactive) | 0.67% (inactive) | 0.93 (inactive) | – | – | – | – | 0.106 (inactive) | 0.045 (inactive) | -0.0665 (inactive) | 0.146 (active) | 0.0265 (inactive) | -0.033 (inactive) | –
18 | Oc1cc2c(cc1O)[C@H]1c3ccccc3CN[C@@H]1CC2 | 31.6% (inactive) | 68.7% | 0.94 (inactive) | -5.46% (inactive) | -4.33% (inactive) | 0.91 (inactive) | – | 0.736 | 8740 | 9020 | -0.103 (inactive) | -0.0567 (inactive) | -0.0506 (inactive) | 0.0796 (active) | 0.137 (active) | 0.0271 (inactive) | 0.969 (inactive)
19 | C[C@]12CC(=CO)C(=O)C[C@@H]1CC[C@@H]1[C@@H]2CC[C@@]2(C)[C@H]1CC[C@]2(C)O | 62.4% (inactive) | 66.1% | 1.04 (inactive) | 5.15% (inactive) | 3.75% (inactive) | 1.01 (inactive) | – | – | – | – | 0.111 (active) | 0.171 (active) | 0.0626 (inactive) | 0.301 (active) | 0.261 (active) | 0.0227 (inactive) | –

From PubChem BioAssay
